{
  "source": "PubChem BioAssay AID2165",
  "about": "(The Scripps Research Institute Molecular Screening Center, 2009)",
  "note": "Active and inactive are the calls of the source. No stated cut-off is given here; in the data, active means IC50 below about 9 µM; inactive means the rest.",
  "data": [
    {"system": "Ba/F3 Cytotoxicity", "assay": "JAK2V617F project follow-up: kinase, reporter, cytotoxicity – HEL and Ba/F3 cells, late-stage follow-up (AID 2165)", "details": "JAK2V617F panel: kinase, IRF1 reporter", "values": [
      {"smiles": "N#CC(C#N)=Cc1ccc(O)c(O)c1", "IC50": "2.56 µM (active)"},
      {"smiles": "N#CC(C#N)=Cc1cc(O)c(O)c(I)c1", "IC50": "8.99 µM (active)"},
      {"smiles": "CC(C)[C@@H](CO)Nc1nc(Nc2cccc(Cl)c2)c2ncn(C(C)C)c2n1", "IC50": "0.95 µM (active)"}
    ]}
  ]
}
